Compounds with a hit are over-represented: about 17% of the library has one in this group of screens.
TDP1 block = TDP1 (human) enzyme inhibition. Q9NUW8. recombinant TDP1, AlphaScreen DNA substrate cleavage. Potency, µM (titrated, usually from 130 µM), actives largely listed as inhibitors. 350,000 tested, 0.28% active. AID 485290; also: nearly all actives have a fitted effect of over 40% in size
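Recombinant human Tdp1 (E. coli-expressed, 1 nM final) preincubated with compounds 15 min at room temperature, then 5'-biotin/3'-phosphotyrosine-FITC DNA substrate (15 nM final) added for 5 min. AlphaScreen beads (10 ug/ml final) added 10 min; cleavage lowers signal.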
DT40 TDP1 no CPT = qHTS for Inhibitors of human tyrosyl-DNA phosphodiesterase 1 (TDP1): qHTS in cells in absence of CPT. 420,000 tested, 15% active. AID 686978, 2013. DT40 Tdp1-/- hTDP1 cells, no CPT, ATP luminescence, 48 h. Potency, µM (doses to about 46.2 µM), most hits filed as inhibitors; also: nearly all actives have a fitted effect of over 55% in size
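No-CPT arm: Tdp1-/-;hTDP1 DT40 cells (400/well) plus compounds, incubated ≥48 hr at 37 °C. Readout CellTiter-Glo luminescence.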
ClpP mod = qHTS Assay for Activators of ClpP. ATP-dependent Clp protease proteolytic subunit (Bacillus subtilis (strain 168)), P80244. purified B. subtilis ClpP, FRET peptide cleavage, 20 min. Potency, µM (top dose mostly 57.5 µM). 340,000 tested, 1.9% active. AID 651965, 2013; active = well fitted falling curve with a large enough effect; inconclusive = small, poorly fitted or top-dose-only effect; inactive = no such curve, though single readings can be large or run the other way; also: the source files actives as falling curves though it sought activators and does not explain the sign; nearly all actives have a fitted effect of over 65% in size
Target sequence (P80244 whole entry, looked up): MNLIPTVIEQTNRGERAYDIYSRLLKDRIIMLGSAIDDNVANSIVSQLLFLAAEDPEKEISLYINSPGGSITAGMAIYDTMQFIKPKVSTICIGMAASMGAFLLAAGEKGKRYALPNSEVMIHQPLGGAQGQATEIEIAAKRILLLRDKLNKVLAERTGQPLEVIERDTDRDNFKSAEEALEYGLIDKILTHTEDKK
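ClpP 10 microg/mL final, pH 8 Tris/KCl buffer with BSA, glycerol, Tween-20; compound pinned in; FRET-FV substrate; RT 20 min; Ex320/Em430; ΔFRET vs ADEP 5.8 microM, DMSO, no enzyme.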
DT40 TDP1 CPT = DT40-hTDP1 cell growth loss with CPT. AID 686979. chicken DT40 Tdp1-/-;hTDP1 cells + 20 nM CPT, ATP luminescence, 48 h. 420,000 tested, 12% active. Potency, µM (series often up to 46.2 µM), most hits filed as inhibitors; also: nearly all actives have a fitted effect of over 55% in size
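Cell growth measured by CellTiter-Glo luminescence after a minimum 48 h, 37 C compound exposure with 20 nM CPT in Tdp1-knockout DT40 cells stably expressing hTDP1, seeded 400/well; qHTS titration format.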
Of the large screens only hits and unclear results are named; the others gave an inactive call. Unless noted, calls follow the shape of the dose curve; as a rule, active = well fitted curve in the direction sought with a large enough effect; inconclusive = small, poorly fitted or top-dose-only effect, or another doubt; inactive = no such curve, though single readings can be large; an effect the other way counts as inactive or inconclusive.

O=C(O)c1cccc(/C=C2/C[C@@H]3[C@@H](/C=C/[C@@H](O)C4CCCCC4)[C@H](O)C[C@@H]3O2)c1	none (no result: ClpP mod)
O=[N+]([O-])c1ccc(-c2csc(Nc3ccccc3)n2)cc1	DT40 TDP1 no CPT 12.6µM, DT40 TDP1 CPT inconclusive (no result: TDP1 block)
CCOC(=O)/C(=C\C=C1/Sc2ccccc2N1CC)C(C)=O	DT40 TDP1 no CPT 12µM, DT40 TDP1 CPT inconclusive
O=C(CN1CCN(C(=O)c2ccc(-c3nc4ccccc4s3)o2)CC1)Nc1ccccc1Cl	DT40 TDP1 no CPT inconclusive, DT40 TDP1 CPT inconclusive (no result: ClpP mod)
O=S(=O)([O-])CCC[N+]1(CC#Cc2ccccc2)CCCCC1	DT40 TDP1 no CPT 14.6µM, DT40 TDP1 CPT 16.4µM
Cc1ccccc1CN1CCc2c(OCC(=O)N3CCCc4ccccc43)cccc2C1=O	DT40 TDP1 no CPT 18µM, DT40 TDP1 CPT 18µM
CS(=O)(=O)c1ccc2sc(NC(=O)c3cc4ccccc4o3)nc2c1	DT40 TDP1 no CPT 23µM, DT40 TDP1 CPT inconclusive (no result: TDP1 block, ClpP mod)
Nc1c(C(=O)N/N=C/c2ccccc2Cl)oc2nc(-c3ccccc3)cc(-c3ccco3)c12	DT40 TDP1 no CPT 21µM, DT40 TDP1 CPT inconclusive (no result: TDP1 block, ClpP mod)
Cc1ccc(OCC(=O)N/N=C\c2ccc(O)c([N+](=O)[O-])c2)c([N+](=O)[O-])c1	none (no result: ClpP mod)
Cc1ccc(C(=O)N2CCN(c3ccccc3)CC2)cc1S(=O)(=O)N1CCCC1	DT40 TDP1 no CPT inconclusive, DT40 TDP1 CPT 29.1µM
COc1ccccc1-c1cnn2c(NC3CCCC3)cc(C)nc12	DT40 TDP1 no CPT 21µM, DT40 TDP1 CPT 29µM (no result: TDP1 block, ClpP mod)
Cc1cc(/C([O-])=C(/C(=S)Nc2ccc(F)cc2)[n+]2ccccc2)c(C)n1-c1ccc(F)cc1	none (no result: DT40 TDP1 no CPT, DT40 TDP1 CPT)
CCc1ccc(NC(=O)CSc2nc3ccccc3nc2Cc2ccc(C)cc2)cc1	DT40 TDP1 no CPT 16.4µM, DT40 TDP1 CPT inconclusive
COc1cccc(NC(=O)c2ccncc2)c1	none
CN1CCn2cnc(C(=O)N3CCN(c4ccccc4)CC3)c2C1=O	none (no result: TDP1 block)
Cc1cc(S(=O)(=O)c2ccc([N+](=O)[O-])cn2)ccc1Br	DT40 TDP1 no CPT 0.33µM, DT40 TDP1 CPT 0.33µM (no result: TDP1 block)
CC(C)(C)OC(=O)C(C)(C)Sc1nnc(N)s1	none
CCCCN(CC)Cc1ccc(CNC(=S)Nc2ccc(C)cc2Cl)o1	DT40 TDP1 no CPT 18.4µM, DT40 TDP1 CPT 16.4µM (no result: ClpP mod)
Oc1ccc(C[C@@H](CN2CCCC2CN2C(=S)NC[C@@H]2Cc2ccccc2)N2C[C@H](Cc3ccccc3)N(CC3CCCCC3)C2=S)cc1 (stereo not given in full)	DT40 TDP1 no CPT 21µM, DT40 TDP1 CPT 15µM (no result: TDP1 block)
COc1ccc(Nc2cccccc2=O)cc1	DT40 TDP1 CPT inconclusive
CC(C)=CCC/C(C)=C/CO/N=C1/C[C@@H](O)[C@@H](O)[C@@H]2[C@H]3C(=O)N(c4ccc(F)cc4F)C(=O)[C@@H]3CC[C@H]12	none (no result: DT40 TDP1 no CPT, ClpP mod, DT40 TDP1 CPT)
Cc1ccc(-c2c(C)n3c4c(=O)n(C)c(=O)n(C)c4nc3n2CCCO)cc1	none (no result: DT40 TDP1 no CPT, DT40 TDP1 CPT)
COc1cc(S(=O)(=O)NCc2ccncc2)c(OC)cc1Br	DT40 TDP1 no CPT 13µM, DT40 TDP1 CPT inconclusive
CCc1ccc(NS(=O)(=O)c2cc3c(cc2C)n(C)c(=O)c(=O)n3C)cc1	DT40 TDP1 no CPT 13µM, DT40 TDP1 CPT 15µM (no result: TDP1 block)
COc1cc2oc(-c3ccc(O)cc3)cc(=O)c2c(O)c1OC	DT40 TDP1 no CPT 18µM (no result: TDP1 block)
CN1CCN(c2ccc(S(=O)(=O)N3CCCCC3)cc2NC(=O)COc2cccc(Cl)c2)CC1	DT40 TDP1 no CPT inconclusive, DT40 TDP1 CPT inconclusive
COc1ccccc1CN1CC(C(=O)N(C)CCCn2nc(C)cc2C)CCC1=O (stereo not given)	none
Cc1nc(-c2ccc(S(=O)(=O)Oc3ccc(Cl)cc3Cl)s2)cs1	DT40 TDP1 no CPT 18µM, DT40 TDP1 CPT 13µM
O=C(NCCc1cccc(F)c1)C1CCC(=O)N(CCCc2ccccc2)C1 (stereo not given)	DT40 TDP1 no CPT inconclusive, DT40 TDP1 CPT 18.4µM
COc1ccc(C(=O)NCC(=O)N2CCN(c3ccccc3)CC2)cc1	none (no result: ClpP mod)
CN(C)Cc1c(O)ccc2cc(-c3nc4ccccc4n3C)c(=O)oc12	none (no result: ClpP mod)
Nc1c(Cl)cc(C=O)cc1Cl	none (no result: TDP1 block)
